Data published in PubChem BioAssay (NCI).
The panel holds about 79,000 compounds, 15% with a hit somewhere; the sample as a whole holds those more often. Cut-off read from the data, not from the text of the source: active = growth inhibition above about 70%; inactive = the rest.

How the values were obtained:
[1] = NCI Yeast Anticancer Drug Screen. Data for the rad50 strain (AID 155);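 note: 0% = growth of vehicle-only cultures of the same strain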; settings: S. cerevisiae rad50 strain growth inhibition, active compounds read high; at 50.0 µM unless noted
In short: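 Yeast carrying a defined DNA repair defect were exposed to test compounds, and growth was compared with vehicle-treated controls to give percent inhibition.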

[2] = NCI Yeast Anticancer Drug Screen. Data for the mec2-1 strain (AID 157); settings: S. cerevisiae mec2-1 strain, active compounds read high; at 50.0 µM unless noted
In short: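 Strain: mec2-1 (DNA repair/cell cycle alteration). Compound exposure, then growth measured; inhibition expressed relative to vehicle.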

[3] = NCI Yeast Anticancer Drug Screen. Data for the sgs1 mgt1 strain (AID 161);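 note: 0% = growth of cultures given vehicle only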; settings: S. cerevisiae sgs1 mgt1 strain, active compounds read high; at 50.0 µM unless noted
In short: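 Test agents were incubated with a DNA-repair-mutant yeast strain. Growth was then read and compared against vehicle-treated controls.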

[4] = NCI Yeast Anticancer Drug Screen. Data for the cln2 rad14 strain (AID 165);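 note: 0% = growth equal to vehicle treated cultures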; settings: S. cerevisiae cln2 rad14 strain, active compounds read high; at 50.0 µM unless noted
In short: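 Compounds are applied to the cln2 rad14 yeast strain, and growth is then compared with that of vehicle-treated cultures to give inhibition.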

[5] = NCI Yeast Anticancer Drug Screen. Data for the bub3 strain (AID 167); settings: S. cerevisiae bub3 mutant strain, active compounds read high; at 50.0 µM unless noted
In short: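 Compounds were applied to a genetically altered yeast strain carrying a cell-cycle control defect. Growth inhibition was scored against vehicle-treated controls.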

[6] = NCI Yeast Anticancer Drug Screen. Data for the mlh1 rad18 strain (AID 175); settings: S. cerevisiae mlh1 rad18 strain growth inhibition, active compounds read high; at 50.0 µM unless noted
In short: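 Read-out is yeast growth inhibition, calculated against vehicle-only controls. The compound was applied to a strain engineered with DNA damage repair alterations.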

Measured: growth inhibition

CS/C(=N\c1nccs1)NC(=O)c1cccc(Cl)c1
inactive: [1] 7.65% | [2] 20.4% | [3] 30.2% | [4] 18.8% | [5] 22.4% | [6] 10.8%

Cc1ccc(C)n1-n1c(Cc2ccccc2)n[nH]c1=O
inactive: [1] -21.8% | [2] -19.3% | [3] -15.1% | [4] 2.75% | [5] -31.8% | [6] -12.7%

Cc1cc(C(=O)c2ccccc2)on1
inactive: [1] 4.05% | [2] -22.6% | [3] -11.9% | [4] -36.1% | [5] 7.7% | [6] 4.55%

CC(=O)OCCOCNC(=S)N/N=C(\C)c1ccco1
inactive: [1] -19.9% | [2] -8.3% | [3] 3.4% | [4] 3.8% | [5] -4.95% | [6] -11.9%

COC(=O)C1CC2(CCC1=O)Cc1ccccc1C2=O (stereo not given)
inactive: [1] -15.5% | [2] -3.45% | [3] 28.5% | [4] 1.3% | [5] -4.25% | [6] -16.4%

CCOC(=O)O/C(C)=C\c1ccc(Cl)cc1
inactive: [1] 2.45% | [2] -2.65% | [3] -12.4% | [4] -50.4% | [5] -34.9% | [6] 7.05%

CCCCCCCCCCCCCCCCCCOc1ccccn1
inactive: [1] -9.8% | [2] -32.1% | [3] -9.75% | [4] 2.55% | [5] -17.9% | [6] 3.25%

Cc1cc(C)nc(NS(=O)(=O)c2ccc(Nc3c4ccccc4nc4c(C(=O)Nc5ccc(S(=O)(=O)Nc6cc(C)on6)cc5)ccc(Cl)c34)cc2)n1
inactive: [1] 32.9% | [2] 45.1% | [3] 23.1% | [4] 42.2% | [5] 18.9% | [6] 41.5%

COc1ccccc1NC(=O)c1ccccc1
inactive: [1] 23.2% | [2] 11.3% | [3] 4.95% | [4] -9.25% | [5] 2.75% | [6] 16.1%

CCOC(=O)c1ccc(N=Cc2ccc(N(CCC#N)CCC#N)cc2)cc1
inactive: [1] 9.35% | [2] 1.65% | [3] -7.25% | [4] 3.7% | [5] -1.5% | [6] -7.45%

COc1cc(C(=O)NNC(=O)c2ccc(Cl)c(Cl)c2)cc(OC)c1OC
inactive: [1] 24.4% | [2] 33.9% | [3] 20.5% | [4] 18.4% | [5] 33.3% | [6] 34.9%

Clc1ccc(Oc2ncnc3nc[nH]c23)cc1
inactive: [1] 3.6% | [2] 5.75% | [3] 2.85% | [4] -1.35% | [5] -1.5% | [6] 23.5%

CCCn1/c(=N\N=O)sc2ccccc21
inactive: [1] -0.45% | [2] 2.9% | [3] -5.5% | [4] -29.6% | [5] -23.1% | [6] 7%

CCOC(=O)c1nc(N)nc(N)c1-c1ccc(Cl)cc1
inactive: [1] 3.6% | [2] 10.7% | [3] -3.4% | [4] -4.9% | [5] 15.6% | [6] -1.2%

CCC(c1cccc(C(=O)O)c1)C(C(C)=O)c1ccc(O)cc1 (stereo not given)
inactive: [1] 0.8% | [2] -20.5% | [3] -6.1% | [4] -22.5% | [5] 4% | [6] -5.05%

C/C=C(/I)CBr
inactive: [1] 28.4% | [2] 1.1% | [3] 1.75% | [4] 3.05% | [5] 12.2% | [6] 21.3%

CC(=O)OC1C(Br)CCCC1Br (stereo not given)
inactive: [1] -26% | [2] 4.25% | [3] 1.75% | [4] 1.9% | [5] 0.45% | [6] 15.8%

Nn1nnc2ccccc21
inactive: [1] 26.8% | [2] 24.8% | [3] 16.3% | [4] 33% | [5] 7.1% | [6] 32.1%

COC1/C=C/OC2(C)Oc3c(C)c(O)c4c(c3C2=O)C(=O)C([N+](=O)[O-])=C(NC(=O)C(C)=C/C=C\C(C)C(O)C(C)C(O)C(C)C(OC(C)=O)C1C)C4=O (stereo not given)
inactive: [1] 21.7% | [2] 10.4% | [3] 29.4% | [4] 19.6% | [5] 24.4% | [6] 29.6%

O=C1CN(c2ccccc2)C(=O)CN1NCNN1CC(=O)N(c2ccccc2)CC1=O
inactive: [1] -27.4% | [2] 2.1% | [3] -1.5% | [4] 4.35% | [5] -10% | [6] -5%
